Molecular target: CENPE
Assay: pooled miR-30 sensor sort-seq; sequence = guide strand
Conditions: shRNA
Further: reference of the scale not given here.

Row | Sequence | sensor-assay potency score (higher = more potent)
1 | TTGAGTGTCTCCTCTACTCTTC | -0.033
2 | TTTATTTTTGTAACATAGCTTA | -0.197
3 | TTGAGAGTCTATGTATTCCTGT | 0.505
4 | TTTATCAATAGTTTCTTGGTGC | 0.371
5 | TTCTTGAGTATCTATATTCATG | -0.957
6 | TTGAGTATCTATATTCATGTTA | 0.243
7 | TATAGTACCATTGTAGCCTTGT | 0.768
8 | TTTTGTAGCACTGATTTCCTTT | -0.158
9 | TATTTCACACATTTTCTCCTGA | 0.76

Molecular target: CENPO
Assay: as above
Conditions: shRNA

Row | Sequence | sensor-assay potency score (higher = more potent)
10 | TAGGTTTAGAAACCTCCTCAGC | -1.26
11 | TTTCTGTATGACAAGGTCCACA | -1.24
12 | TTGCTCATTGATCTCCACTGTT | -0.258
13 | TTATACAGCAATCTAGCACAGA | -0.484
14 | TTGATCTCCACTGTTTGGTTGG | 0.162
15 | TAAGCATTCAGGTACTCGCAGA | -0.982
16 | TTTAGGTTTAGAAACCTCCTCA | 0.397
17 | TTATTTTTTGAAACTGAAGGAA | -0.369
18 | TATTTTTTGAAACTGAAGGAAG | -1.18
19 | TATTTCTCTGATGTGCTCCCAG | -0.111
20 | TTTTGCAGCTATCTCTTCCAGG | 0.117
21 | TTGAAACTGAAGGAAGTCCCGA | 0.077

Molecular target: CEP110
Assay: as above
Conditions: shRNA

Row | Sequence | sensor-assay potency score (higher = more potent)
22 | TTCATCTGCAATCTCAACTTGC | 0.351
23 | TTCTTTTTCTCTAACTCTCGGA | -0.414
24 | TTGCATTGCTGAAATGTCGTTA | 0.524
25 | TAACAGATTATTGTCATCCTGC | 0.569
26 | TAGTTGTATAGCTTCTTCCAGT | -0.43
27 | TTTCTTTCTGTCAAGAACTGGT | -0.248
28 | TAAACCAAAAACTTGCTCCTGA | 0.902
29 | TTTATGGTCTTGATAGTCCAAA | -1.01
30 | TTATGTTTAGACATCTGCCTTA | 0.679
31 | TTTCTCAATTTCTAGGACCTGT | -0.0728
32 | TAGTCTACCACTCAACTGCTTG | -1.16
33 | TTGTAGTCTACCACTCAACTGC | 0.0361

Molecular target: CEP55
Assay: as above
Conditions: shRNA

Row | Sequence | sensor-assay potency score (higher = more potent)
34 | TTTCTTCATATTTTCTTCGAAA | -1.41
35 | TTTTCTTCGAAATTCACTCAGT | 0.403
36 | TTTATGCCTATCATCTTCCAGA | -0.706
37 | TTTGTGAATACAACAGCTGATT | -0.95
38 | TTTATTGATGAGTTGAAGCAGT | -0.0395
39 | TCTTTGTGAATACAACAGCTGA | -0.875
40 | TTCTTCTTGCTGCTTTAGCAGA | -1.21
